Laboratory results reported in the supplement of paper PMC13094657.
± gives the standard deviation of the averaged measurements.

test system: MDA-MB-231; experiment: cell viability relative to vehicle unstimulated control (fraction); higher = more viable cells; settings: pre-treatment time: 18 h then 24 h IFNg/TNF
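Further: viability of the cells left after supernatant collection, read with Deep Blue dye added for 4 h, as absorbance at 570 nm minus 600 nm.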

Structure (SMILES) | cell viability
CC(C)=CCCC1(C)CCC2(C)C3CCC4(C)C(C)C(=O)CCC4C3(C)CCC2(C)C1 (stereo not drawn) [Shionone] (compound dose: 10 uM) | 1.02 ± 0.0034
C=C(C=O)[C@H]1CC[C@H](C)[C@H]1C=O [dolichodial] (compound dose: 10 uM) | 1 ± 0.032
CC(C)=CCC[C@@](C)(O)[C@H]1CC[C@]2(C)[C@@H]1[C@H](O)C[C@@H]1[C@@]3(C)CC[C@H](O[C@@H]4O[C@H](CO)[C@@H](O)[C@H](O)[C@H]4O[C@@H]4O[C@H](CO)[C@@H](O)[C@H](O)[C@H]4O[C@@H]4OC[C@@H](O)[C@H](O)[C@H]4O)C(C)(C)[C@@H]3CC[C@]12C [Notoginsenoside Ft1] (compound dose: 2 uM) | 0.899 ± 0.026
C[C@H](CC[C@@H](O[C@@H]1O[C@H](CO)[C@@H](O)[C@H](O)[C@H]1O)C(C)(C)O)[C@H]1CC[C@@]2(C)[C@@H]3CC=C4[C@@H](CC[C@H](O[C@@H]5O[C@H](CO)[C@@H](O)[C@H](O)[C@H]5O)C4(C)C)[C@]3(C)[C@H](O)C[C@]12C [Mogroside IIe] (compound dose: 10 uM) | 0.984 ± 0.089
CC1=C2[C@@H](OC1=O)[C@H](O)[C@]13[C@H]4C[C@@H](C(C)(C)C)[C@]15[C@@H](OC(=O)[C@@H]5O)O[C@@]23C(=O)O4 [Ginkgolide K] (compound dose: 10 uM) | 0.996 ± 0.15
C/C=C1/[C@H](O[C@@H]2O[C@H](CO)[C@@H](O)[C@H](O)[C@H]2O)OC=C(C(=O)OC)[C@H]1CC(=O)OCCc1ccc(O)c(O)c1 [Oleuropein] (compound dose: 10 uM) | 0.978 ± 0.075
COC(=O)[C@H]1[C@H]2C[C@@H]3c4[nH]c5cc(OC)ccc5c4CCN3C[C@H]2C[C@@H](OC(=O)c2cc(OC)c(OC)c(OC)c2)[C@@H]1OC [Reserpine] (compound dose: 10 uM) | 0.954 ± 0.028
Cc1ccc(C(C)C)cc1O [Carvacrol] (compound dose: 10 uM) | 1.06 ± 0.036
CC(=O)O[C@@H](C[C@@H](C)C1=C2C[C@H](O)[C@H]3[C@@]4(C)CCC(=O)C(C)(C)[C@@H]4CC[C@]3(C)[C@@]2(C)CC1=O)[C@H]1OC1(C)C [Alisol C 23-acetate] (compound dose: 10 uM) | 0.975 ± 0.008
C/C1=C/CC[C@H](C)C(=O)C[C@@H](C(C)C)C(=O)C1 [Curdione] (compound dose: 10 uM) | 0.926 ± 0.015
C[C@]1(OC(=O)/C=C/c2ccccc2)C[C@@H](O)[C@]2(O)C=CO[C@@H](O[C@@H]3O[C@H](CO)[C@@H](O)[C@H](O)[C@H]3O)[C@@H]21 [Harpagoside] (compound dose: 10 uM) | 0.987 ± 0.013
CC12CCC(C1)C(C)(C)C2=O (single isomer, unassigned; (-)) [(-)-Fenchone] (compound dose: 10 uM) | 1.121 ± 0.0077
CC(C)=CC/C=C(\C)[C@H]1CC[C@]2(C)[C@@H]1[C@H](O)C[C@@H]1[C@@]3(C)CC[C@H](O[C@@H]4O[C@H](CO)[C@@H](O)[C@H](O)[C@H]4O[C@@H]4O[C@H](CO)[C@@H](O)[C@H](O)[C@H]4O)C(C)(C)[C@@H]3CC[C@]12C [Ginsenoside Rg5] (compound dose: 10 uM) | 0.906 ± 0.032
C=C1C(=O)O[C@@H]2/C=C(\C)CC/C=C(\C)CC[C@@H]12 [Costunolide] (compound dose: 10 uM) | 1.03 ± 0.059
C=CC(C)(O)CCC=C(C)CCC=C(C)C (mixture of isomers) [Nerolidol] (compound dose: 10 uM) | 1.01 ± 0.043
C[C@@H]1O[C@@H](OC[C@H]2O[C@@H](Oc3c(-c4ccc(O)c(O)c4)oc4cc(O)cc(O)c4c3=O)[C@H](O)[C@@H](O)[C@@H]2O)[C@H](O)[C@H](O)[C@H]1O [Rutin] (compound dose: 10 uM) | 0.867
CN1CCC[C@@H]1CC(=O)C[C@@H]1CCCN1C [Cuscohygrine] (compound dose: 10 uM) | 0.977 ± 0.14
CC1=CCC2C[C@H]1C2(C)C [(1R)-α-Pinene] (compound dose: 10 uM) | 0.932 ± 0.081
C=C1CCC[C@]2(C)C=C3OC(=O)C(C)=C3C[C@@H]12 [Atractylenolide I] (compound dose: 10 uM) | 0.983 ± 0.028

Structure (SMILES) | cell viability
O=c1cc(-c2ccc(O)cc2)oc2cc(O)cc(O)c12 [Apigenin] (compound dose: 10 uM) | 0.96 ± 0.053
C[C@@H]1C[C@@H]2O[C@@]3(O[C@@H]2C(C)(C)O)[C@H](O)[C@@]2(C)[C@@H]4CC[C@H]5C(C)(C)[C@@H](O)CC[C@@]56C[C@@]46CC[C@]2(C)[C@@H]13 [Cimigenol] (compound dose: 10 uM) | 1.03 ± 0.066
C=C(C)[C@@H]1CC[C@]2(C=O)CC[C@]3(C)[C@H](CC[C@@H]4[C@@]5(C)CC[C@H](O)C(C)(C)[C@@H]5CC[C@]43C)[C@@H]12 [Betulinaldehyde] (compound dose: 10 uM) | 1.005 ± 0.0091
C[C@@]12C[C@H](c3ccoc3)O[C@@]13C[C@H](OC3=O)[C@H]1[C@H]2C[C@@H]2C[C@H]1C(=O)O2 [Diosbulbin B] (compound dose: 10 uM) | 0.78 ± 0.24
O=c1c(-c2ccc(O)cc2)coc2c([C@@H]3O[C@H](CO)[C@@H](O)[C@H](O)[C@H]3O)c(O)ccc12 [Puerarin] (compound dose: 10 uM) | 0.944 ± 0.027
C=C[C@@]1(C)CC(=O)[C@]2(O)[C@@]3(C)[C@@H](O)CCC(C)(C)[C@@H]3[C@H](O)[C@H](OC(C)=O)[C@@]2(C)O1 [Forskolin] (compound dose: 10 uM) | 0.785 ± 0.079
CC(C)=CCCC(C)CCO (stereo not drawn) [Citronellol] (compound dose: 10 uM) | 1.03 ± 0.057
CC(C)=CCC/C(C)=C/CC/C(C)=C/CO [Farnesol] (compound dose: 10 uM) | 0.994 ± 0.062
CC(=O)OC1C2C(OC(=O)c3ccccc3)C(C)CC2(OC(C)=O)C(=O)C(C)=CC2C(CCC13CO3)C2(C)C (stereo not drawn) [Euphorbia factor L25] (compound dose: 10 uM) | 1.057 ± 0.0038
CC(=O)OC(C)(C)CCC(=O)[C@](C)(O)[C@H]1[C@H](O)C[C@@]2(C)[C@@H]3CC=C4[C@@H](C[C@H](O)[C@@H](O)C4(C)C)[C@]3(C)C(=O)C[C@]12C [Cucurbitacin IIa] (compound dose: 10 uM) | 0.939 ± 0.036
COc1cc2c(=O)c3c(O)c([C@@H]4O[C@H](CO[C@@H]5OC[C@](O)(CO)[C@H]5O)[C@@H](O)[C@H](O)[C@H]4O)c(O)cc3oc2cc1O [Polygalaxanthone III] (compound dose: 10 uM) | 1 ± 0.048
C[C@@]12C[C@@]3(O)O[C@@H](O1)[C@]1(COC(=O)c4ccccc4)[C@@H]3C[C@]12O[C@@H]1O[C@H](COC(=O)c2ccccc2)[C@@H](O)[C@H](O)[C@H]1O [Benzoylpaeoniflorin] (compound dose: 10 uM) | 0.956 ± 0.034
CC(C)=CCC[C@](C)(O)[C@H]1CC[C@]2(C)[C@@H]1[C@H](O)C[C@@H]1[C@@]3(C)CC[C@H](O[C@@H]4O[C@H](CO)[C@@H](O)[C@H](O)[C@H]4O[C@@H]4O[C@H](CO)[C@@H](O)[C@H](O)[C@H]4O)C(C)(C)[C@@H]3CC[C@]12C [20(S)-Ginsenoside Rg3] (compound dose: 10 uM) | 1 ± 0.046
CCCCCCCCCC(=O)O[C@@H]1[C@@H](C)[C@@]2(O)[C@@H](C=C(COC(=O)Cc3ccc(O)c(OC)c3)C[C@]3(O)C(=O)C(C)=C[C@@H]23)[C@@H]2C(C)(C)[C@]12OC(=O)CCCCCCCCC [Phorbol 12,13-didecanoate 20-homovanillate] (compound dose: 10 uM) | 1 ± 0.024
COc1cc2c(cc1O)C(Cc1ccc(O)cc1)[N+](C)(C)CC2 (stereo not drawn) [Magnocurarine] (compound dose: 10 uM) | 1.02 ± 0.014
C[C@@H]1CC[C@]2(C(=O)O)CC[C@]3(C)C(=CC[C@@H]4[C@@]5(C)C[C@@H](O)[C@@H](O)C(C)(C)[C@@H]5CC[C@]43C)[C@@H]2[C@]1(C)O [Euscaphic acid] (compound dose: 10 uM) | 0.933 ± 0.02
CC(C)=CCC/C(C)=C/CO [Geraniol] (compound dose: 10 uM) | 0.998 ± 0.042
CC(=O)O[C@@H]1[C@@H](O)[C@H](O[C@H]2CC[C@]34C[C@]35CC[C@]3(C)[C@@H]([C@@]6(C)CC[C@@H](C(C)(C)O)O6)[C@@H](O)C[C@@]3(C)[C@@H]5C[C@H](O[C@@H]3O[C@H](CO)[C@@H](O)[C@H](O)[C@H]3O)[C@H]4C2(C)C)OC[C@H]1O [Isoastragaloside II] (compound dose: 10 uM) | 0.99 ± 0.011
C[C@@H]1O[C@@H](O[C@H]2[C@H](O[C@H]3CC[C@@]4(C)[C@@H](CC[C@]5(C)[C@@H]4CC=C4[C@@H]6CC(C)(C)CC[C@]6(C(=O)O[C@@H]6O[C@H](CO[C@@H]7O[C@H](CO)[C@@H](O)[C@H](O)[C@H]7O)[C@@H](O)[C@H](O)[C@H]6O)CC[C@]45C)[C@]3(C)CO)OC[C@H](O)[C@@H]2O)[C@H](O)[C@H](O[C@@H]2O[C@H](CO)[C@@H](O)[C@H](O)[C@H]2O)[C@H]1O [Macranthoidin A] (compound dose: 10 uM) | 0.901 ± 0.011
